# In PubChem BioAssay (Tox21):
# A number with no mark means an inactive call. Results filed as inconclusive are left out. Where a call stands in place of a potency, no number is given. Activity calls are given as the source filed them. Calls come from the whole dose curve; as a rule, active = well fitted curve in the direction sought with a large enough effect in the repeat runs; inconclusive = weak or mixed curves; inactive = no such curve, though single readings can be large; an effect the other way counts as inactive or inconclusive.
# Key:
# [1] = qHTS RealTime-Glo MT Cell Viability Assay in HepG2 cells - 24 hour (AID 1224867); note: nearly all actives have a fitted effect of over 50% in size
# In short: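 HepG2 cells were seeded at 600 cells/well together with NanoLuc luciferase and a cell-permeant prosubstrate, preincubated 5 h at 37 C/5% CO2, then pin-dosed with compounds in DMSO. Nonlytic luminescence from viable cells was read at each time point.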
# [2] = qHTS RealTime-Glo MT Cell Viability Assay in HEK293 cells - 32 hour (AID 1224868); note: top concentration of the series differs between compounds; nearly all actives have a fitted effect of over 50% in size
# In short: (§1)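 HEK293 cells were seeded at 600 cells/well together with NanoLuc luciferase and cell-permeant prosubstrate, preincubated 5 h at 37 C/5% CO2, then given compound in DMSO by pintool. Luminescence from viable-cell prosubstrate reduction was read repeatedly over 40 h.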
# [3] = A CellTox Green Cytotoxicity Assay to monitor cytotoxicity in HEK293 cells - 0 hour (AID 1224869); note: nearly all actives have a fitted effect of over 50% in size
# In short: (§2)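 Real-time, in one plate: 600 HEK293 cells/well with dead-cell DNA dye, pinned compound after 5 h, 37 C incubation over 40 h; viable cells give no appreciable fluorescence.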
# [4] = qHTS RealTime-Glo MT Cell Viability Assay in HepG2 cells - 40 hour (AID 1224870); note: nearly all actives have a fitted effect of over 50% in size
# In short: (§3)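 HepG2 cells (600/well) mixed with RealTime-Glo MT reagent, settled 5 h at 37 C/5% CO2 before compound addition. Nonlytic NanoLuc luminescence from viable-cell prosubstrate reduction read repeatedly during 40 h treatment at 37 C.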
# [5] = A CellTox Green Cytotoxicity Assay to monitor cytotoxicity in HEK293 cells - 40 hour (AID 1224871); note: nearly all actives have a fitted effect of over 45% in size; note: potency is the fitted concentration of half-maximal effect
# In short: as §2
# [6] = qHTS RealTime-Glo MT Cell Viability Assay in HEK293 cells - 16 hour (AID 1224872)
# In short: as §1
# [7] = qHTS RealTime-Glo MT Cell Viability Assay in HepG2 cells - 8 hour (AID 1224873); note: nearly all actives have a fitted effect of over 55% in size
# In short: as §3
# [8] = qHTS RealTime-Glo MT Cell Viability Assay in HEK293 cells - 40 hour (AID 1224874); conditions: RealTime-Glo luminescence; max response: stronger effect = lower value; note: nearly all actives have a fitted effect of over 50% in size
# In short: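 Kinetic, non-lysing viability readout. Seed HEK293 (600/well) with reagent, incubate 5 h at 37 C/5% CO2, pin 23 nL compound in DMSO, incubate at 37 C, read luminescence at 0, 8, 16, 24, 32, 40 h.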
# [9] = A CellTox Green Cytotoxicity Assay to monitor cytotoxicity in HEK293 cells - 24 hour (AID 1224875); note: nearly all actives have a fitted effect of over 45% in size; note: potency is the fitted concentration of half-maximal effect; for activity change: series mostly up to about 77 µM
# In short: as §2
Compound,outcome [1],Potency [2],Potency [3],outcome [4],Potency [5],Potency [6],outcome [7],max response [8],Potency [9],"activity change, negative = cytotoxicity [1]","activity change, negative = cytotoxic [2]",cytotoxicity [3],"activity change, negative = cytotoxic [4]",cytotoxicity increase [5],"activity change, negative = cytotoxicity [6]","viability change, negative = cytotoxic [7]",activity change [9]
C[Si]1(C)O[Si](C)(C)O[Si](C)(C)O[Si](C)(C)O[Si](C)(C)O1,inactive,inactive,inactive,inactive,inactive,inactive,inactive,5.69%,inactive,–,–,–,–,–,–,–,–
CC(=O)C(C)O (centres undefined),inactive,inactive,inactive,inactive,inactive,inactive,inactive,16%,inactive,–,–,–,–,–,–,–,–
Cc1cccc(Cl)c1,inactive,inactive,inactive,inactive,inactive,inactive,inactive,0.996%,inactive,–,–,–,–,–,–,–,–
Cc1c(C(=O)c2c[nH]n(C)c2=O)ccc(S(C)(=O)=O)c1C1=NOCC1,inactive,inactive,inactive,inactive,inactive,inactive,inactive,2.86%,inactive,–,–,–,–,–,–,–,–
COc1cc2c(cc1OC)CN(C(=O)[C@H](C)N[C@@H](CCc1ccccc1)C(=O)O)[C@H](C(=O)O)C2,inactive,inactive,inactive,inactive,inactive,inactive,inactive,2.78%,inactive,–,–,–,–,–,–,–,–
O=S(=O)(O)c1ccc2c(N=Nc3ccc(S(=O)(=O)O)c4ccccc34)c(O)c(S(=O)(=O)O)cc2c1,–,–,–,–,–,–,–,4.14%,–,-1.89% [at 6.97 µM],7.73% [at 6.97 µM],3.08% [at 6.97 µM],-7.38% [at 6.97 µM],7.83% [at 6.97 µM],5.03% [at 6.97 µM],0.329% [at 6.97 µM],"9.08% [at 6.97 µM, stronger effect = higher value]"
CC(=O)CC(=O)OC(C)(C)C,inactive,inactive,inactive,inactive,inactive,inactive,inactive,1.26%,inactive,–,–,–,–,–,–,–,–
CO/N=C(/C(=O)N[C@@H]1C(=O)N2C(C(=O)[O-])=C(C[n+]3ccn4ncccc43)CS[C@H]12)c1nsc(N)n1,inactive,inactive,inactive,inactive,inactive,inactive,inactive,6.83%,inactive,–,–,–,–,–,–,–,–
O=C(CCCl)NCCc1ccccc1,inactive,inactive,inactive,inactive,inactive,inactive,inactive,5.46%,inactive,–,–,–,–,–,–,–,–
CN(C)C(C)(C)CO,inactive,inactive,inactive,inactive,inactive,inactive,inactive,1.89%,inactive,–,–,–,–,–,–,–,–
OCC1CCC(CO)CC1 (centres undefined),inactive,inactive,inactive,inactive,inactive,inactive,inactive,6.03%,inactive,–,–,–,–,–,–,–,–
O=Cc1cc2ccccc2o1,inactive,inactive,inactive,inactive,inactive,inactive,inactive,-1.57%,inactive,–,–,–,–,–,–,–,–
CCCCOCCOC(=O)COc1ccc(Cl)cc1Cl,inactive,inactive,inactive,inactive,inactive,inactive,inactive,1.37%,inactive,–,–,–,–,–,–,–,–
COc1ccc2c(c1)c1c3n2CCN(C)C3=NCC1,inactive,inactive,inactive,inactive,inactive,inactive,inactive,17.6%,inactive,–,–,–,–,–,–,–,–
OCC1(CO)COCOC1,inactive,inactive,inactive,inactive,inactive,inactive,inactive,-1.51%,inactive,–,–,–,–,–,–,–,–
CC(C)[C@H]1CC[C@H](C)C[C@@H]1O,inactive,inactive,inactive,inactive,inactive,inactive,inactive,2.31%,inactive,–,–,–,–,–,–,–,–
OCCN1CCOCC1,inactive,inactive,inactive,inactive,inactive,inactive,inactive,2.9%,inactive,–,–,–,–,–,–,–,–
COCCc1ccccn1,inactive,inactive,inactive,inactive,inactive,inactive,inactive,-3.81%,inactive,–,–,–,–,–,–,–,–

Compound,outcome [1],Potency [2],Potency [3],outcome [4],Potency [5],Potency [6],outcome [7],max response [8],Potency [9],"activity change, negative = cytotoxicity [1]","activity change, negative = cytotoxic [2]",cytotoxicity [3],"activity change, negative = cytotoxic [4]",cytotoxicity increase [5],"activity change, negative = cytotoxicity [6]","viability change, negative = cytotoxic [7]",activity change [9]
CC(C)=CCC[C@@](C)(O)[C@H]1CC=C(C)CC1,inactive,inactive,inactive,inactive,inactive,inactive,inactive,-0.631%,inactive,–,–,–,–,–,–,–,–
O=C(O)CONC(=O)c1ccccc1,inactive,inactive,inactive,inactive,inactive,inactive,inactive,1.73%,inactive,–,–,–,–,–,–,–,–
CCO[Si](CC)(OCC)OCC,inactive,inactive,inactive,inactive,inactive,inactive,inactive,-9.96%,inactive,–,–,–,–,–,–,–,–
CCCC(=O)OC/C=C(\C)CCC=C(C)C,inactive,inactive,inactive,inactive,49 µM (active),inactive,inactive,10.7%,54.9 µM (active),–,–,–,–,–,–,–,–
COC(=O)c1cc(Cl)cc(Cl)c1,inactive,inactive,inactive,inactive,inactive,inactive,inactive,-0.635%,inactive,–,–,–,–,–,–,–,–
CCOC(=O)CC1(C)OCC(C)O1 (centres undefined),inactive,inactive,inactive,inactive,inactive,inactive,inactive,1.97%,inactive,–,–,–,–,–,–,–,–
CC(CO)(CO)CO,inactive,inactive,inactive,inactive,inactive,inactive,inactive,2.55%,inactive,–,–,–,–,–,–,–,–
Cc1ccc2c(c1)C(=O)c1ccccc1C2=O,inactive,inactive,inactive,inactive,inactive,inactive,inactive,5.01%,inactive,–,–,–,–,–,–,–,–
C=CC/C=C/C,inactive,inactive,inactive,inactive,inactive,inactive,inactive,-0.772%,inactive,–,–,–,–,–,–,–,–
COC(=O)CCCCC(=O)O,inactive,inactive,inactive,inactive,inactive,inactive,inactive,8.26%,inactive,–,–,–,–,–,–,–,–
CNCCS(=O)(=O)O,inactive,inactive,inactive,inactive,inactive,inactive,inactive,4.21%,inactive,–,–,–,–,–,–,–,–
Nc1nnnn1-c1ccccc1,inactive,inactive,inactive,inactive,inactive,inactive,inactive,0.0553%,inactive,–,–,–,–,–,–,–,–
O=C(O)c1cc2ccccc2nc1C(=O)O,inactive,inactive,inactive,inactive,inactive,inactive,inactive,-2.29%,inactive,–,–,–,–,–,–,–,–
C/C(=C1\CCOC(=O)S1)N(C=O)Cc1cnc(C)nc1N,inactive,inactive,inactive,–,inactive,inactive,inactive,3.03%,inactive,–,–,–,–,–,–,–,–
CC(C)C1OCCN1CCOC(=O)NCCCCCCNC(=O)OCCN1CCOC1C(C)C (centres undefined),inactive,inactive,inactive,–,inactive,inactive,inactive,1.59%,inactive,–,–,–,–,–,–,–,–
N#Cc1cscn1,inactive,inactive,inactive,–,inactive,inactive,inactive,9.48%,inactive,–,–,–,–,–,–,–,–
O=C(O)CSCC(=O)NC1CCSC1=O (centres undefined),inactive,inactive,inactive,–,inactive,inactive,inactive,-1.55%,inactive,–,–,–,–,–,–,–,–
CCCC(CC)c1ccccc1 (centres undefined),inactive,inactive,inactive,–,inactive,inactive,inactive,11.4%,inactive,–,–,–,–,–,–,–,–
